Screening results (PubChem)
Most compounds without a hit are left out; they make up all but 6.8% or so of the library.
T cruzi growth-1 – T. cruzi intracellular proliferation inhibitors, primary screen, cell-based, beta-gal Tulahuen parasites, NIH3T3 host, luminescence. T. cruzi beta-gal in NIH3T3, GalScreen luminescence, 90 h. inhibition, % at 8.34 µM. 77,000 compounds, 5.9% hits;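 active = mean inhibition above about 93%, with at least 55% of replicates each passing it, limit read from the data, passing the limit was not always enough; inconclusive = only one of those two conditions holds; inactive = neither condition holds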
Pf Dd2 growth – P. falciparum Dd2 growth inhibitors, primary screen, SYBR Green fluorescence, single dose replicates; 72 h; stronger effect = lower value; activity change, % at 10 µM; AID 1159554, 2015; 94,000 compounds, 2.3% hits; in the data active = activity change below about -80%; inconclusive = no clear call, values can overlap the other calls
C diff growth – C. difficile growth inhibitors, primary screen, HTS; Clostridium difficile clinical isolate growth, OD600, 24 h; stronger effect = lower value; growth activity, negative = inhibition, % at 16 µg/mL (by protocol); 86,000 compounds, 0.25% hits; AID 1259249, 2017;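 active = mean growth activity at or below -80% and every replicate also at or below -80%; inconclusive = mean at or below -80% but some replicate above -80%; inactive = mean growth activity above -80%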;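 note: 0% = DMSO wells and -100% = levofloxacin 16 µg/mL wells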
T cruzi growth-2 – T. cruzi intracellular proliferation inhibitors, confirmation, cell-based, NIH3T3 host, beta-gal parasite, luminescence, cherry-pick. shares compounds with T cruzi growth-1. T. cruzi beta-gal in NIH3T3, GalScreen luminescence, 90 h. inhibition, % at 8.35 µM. 5,600 compounds, 72% hits;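 active = mean replicate inhibition above about 95% and at least 55% of replicates individually reaching it, limit read from the data; inconclusive = only one of the two criteria is met; inactive = neither criterion is met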
T cruzi growth-3 – inhibitors of intracellular T. cruzi replication, confirmation, NIH3T3 host cells, beta-gal parasites, cherry-pick, set 2; shares compounds with T cruzi growth-1; T. cruzi beta-gal in NIH3T3, GalScreen luminescence, 90 h; inhibition, % at 2.09 µM; 5,600 compounds, 21% hits; AID 651740, 2012;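 active = mean inhibition above about 95%, with at least 55% of replicates also reaching it, limit read from the data; inconclusive = meets just one of the two conditions; inactive = meets neither condition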;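 note: plate controls were neutral control median for no effect and positive control median for full effect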
NIH3T3 tox – cytotoxicity in mouse NIH/3T3 fibroblasts, confirmation, cytotoxicity control for T. cruzi proliferation inhibitor project, cell-based, cherry-pick, single point; shares compounds with T cruzi growth-1; NIH/3T3 viability, CellTiter-Glo ATP luminescence, 90 h; cytotoxicity (signal decrease), % at 8.35 µM; 5,600 compounds, 14% hits; AID 651742, 2012;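 active = mean signal decrease across replicates above about 35% based on untreated-well scatter, with enough replicates individually passing, limit read from the data; inconclusive = no rule stated though some were filed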;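 note: 0% = median of neutral control wells and 100% = median of positive control wells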
3T3 cytotox 2 – NIH/3T3 fibroblast cytotoxicity, confirmation, cytotoxicity control, cell-based, cherry-pick, single point, set 2 | AID 651744, 2012 | shares compounds with T cruzi growth-1 | NIH/3T3 viability, CellTiter-Glo ATP luminescence, 90 h | 5,600 compounds, 56% hits | inhibition, % at 24.9 µM;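 active = mean loss of cell viability signal at or above a set limit, and enough replicates individually reaching it; inconclusive = meets only the mean limit or only the replicate share; inactive = meets neither condition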;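 note: 0% = median of neutral control wells and 100% = median of positive control wells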
* marks the source's active call; other numbers are inactive results; ? = inconclusive; / = not tested or not shown; ! = a repeat was not active.

SMILES | T cruzi growth-1 | Pf Dd2 growth | C diff growth | T cruzi growth-2 | T cruzi growth-3 | NIH3T3 tox | 3T3 cytotox 2
COc1ccc(NC(=O)Nc2ccc3c(c2)C(=O)N([C@H](C)CO)C[C@@H](C)[C@H](CN(C)C(=O)Nc2ccc(F)cc2)OCCCC[C@@H](C)O3)cc1 | 112* | -27 | 1 | 98* | 104* | -6 | -10
C[C@@H]1CCCCO[C@@H](CN(C)C(=O)Nc2ccc3c(c2)OCO3)[C@@H](C)CN([C@H](C)CO)C(=O)c2cc(N(C)C)ccc2O1 | 96*! | -6 | 5 | 41 | -8 | -10 | -9
COc1ccc2c3c(n(C)c2c1)[C@@H](CO)N(S(=O)(=O)c1ccc(C)cc1)CC31CCN(C)CC1 | / | -59 | -5 | / | / | / | /
C[C@H]1CN([C@@H](C)CO)C(=O)Cc2cc(NC(=O)Nc3ccc(C(F)(F)F)cc3)ccc2O[C@@H]1CN(C)C(=O)Nc1ccc(F)cc1 | 4 | -74 | -2 | / | / | / | /
O=C(Nc1ccccc1F)N1CCCCN2[C@H](CO)[C@H](c3ccc(/C=C/c4ccccc4)cc3)[C@@H]2C1 | 116* | -3 | 0 | 96* | 113* | 45* | 58*
C[C@@H]1CN([C@H](C)CO)S(=O)(=O)c2ccc(-c3ccccc3)cc2O[C@H]1CN(C)S(=O)(=O)c1ccccc1F | 112* | -66 | -4 | ? | 89 | 64* | 37*
C[C@H]1CN([C@@H](C)CO)C(=O)Cc2cc(NC(=O)Cc3cn(C)c4ccccc34)ccc2O[C@H]1CN(C)Cc1ccc(Cl)c(Cl)c1 | 100* | -59 | -4 | 107* | 57 | -7 | -3
CCC(=O)N1CCCCN2[C@@H](CO)[C@H](c3ccc(-c4cccc(C#N)c4)cc3)[C@@H]2C1 | 107* | 27 | -2 | 85 | 77 | 29 | 61*
COc1ccc(NC(=O)N(C)C[C@@H]2OCCCC[C@H](C)Oc3ccc(NS(=O)(=O)c4ccccc4)cc3C(=O)N([C@@H](C)CO)C[C@@H]2C)cc1 | 78 | -67 | 12 | / | / | / | /
COc1ccc(NC(=O)N(C)C[C@@H]2Oc3cc(-c4ccc(C)cc4)ccc3S(=O)(=O)N([C@H](C)CO)C[C@@H]2C)cc1 | 123* | -90* | -2 | 105* | 85 | 47* | 25
Cc1cccc(S(=O)(=O)N2CCCCN3[C@H](CO)[C@H](c4ccc(-c5ccncc5)cc4)[C@H]3C2)c1 | 110* | -62 | -4 | 107* | 73 | -11 | 37*
CC(=O)N(C)C[C@@H]1Oc2cc(-c3ccccc3F)ccc2S(=O)(=O)N([C@@H](C)CO)C[C@@H]1C | -27 | 9 | -4 | / | / | / | /
CCC(=O)N1CCC2(CC1)CN(C(=O)CN1CCOCC1)[C@H](CO)c1c2c2ccc(OC)cc2n1C | / | 15 | -1 | / | / | / | /
C[C@H]1CN([C@@H](C)CO)C(=O)c2cccc(NC(=O)c3nc4ccccc4s3)c2O[C@@H]1CN(C)Cc1ccc(C(=O)Nc2ccccc2N)cc1 | 106* | -89* | / | 107* | 92 | 11 | ?
C[C@@H]1CN([C@H](C)CO)C(=O)c2ccccc2-c2ccccc2CO[C@@H]1CN(C)S(=O)(=O)c1ccc(C(F)(F)F)cc1 | 83 | -4 | 2 | / | / | / | /
C[C@@H]1CN([C@@H](C)CO)C(=O)c2cccc(NC(=O)Nc3ccc(C(F)(F)F)cc3)c2O[C@H]1CN(C)Cc1ccc(Cl)c(Cl)c1 | 130* | -13 | 9 | 102* | 116* | 39* | 89*
CCC(=O)N(C)C[C@@H]1Oc2cc(C#CC3CCCC3)ccc2S(=O)(=O)N([C@@H](C)CO)C[C@H]1C | 82 | -63 | -25 | / | / | / | /
Cc1cccc(S(=O)(=O)N2CC[C@@H]3[C@H]2c2cc(-c4cccc(C#N)c4)ccc2N(C)[C@H]3CO)c1 | 83 | 1 | 4 | / | / | / | /
CN(C)CC#Cc1cccc(-c2nc(C(=O)N3CCN(Cc4ccccc4)CC3)cc3c2[C@@H](CCO)N(S(=O)C(C)(C)C)C3)c1 (stereo partly specified) | / | -3 | 5 | / | / | / | /
C[C@@H]1CN([C@H](C)CO)C(=O)c2cc(C#CCc3ccccc3)cnc2O[C@H]1CN(C)C(=O)Cc1cccnc1 | / | -76 | 71 | / | / | / | /
CCNC(=O)C[C@@H]1CC[C@@H]2[C@@H](COc3ccc(NC(=O)C4CCCCC4)cc3C(=O)N2C)O1 | -15 | 6 | -4 | / | / | / | /
N#C[C@@H]1[C@H](c2ccc(C#Cc3ccccc3F)cc2)[C@H](CO)N1C(=O)C1CC1 | 100* | -53 | 0 | 102* | 110* | 23 | 44*
Cc1ccc(S(=O)(=O)N(C)C[C@@H]2OCCCC[C@H](C)Oc3ccc(NS(=O)(=O)c4ccc(Cl)cc4)cc3C(=O)N([C@H](C)CO)C[C@H]2C)cc1 | 91 | -50 | 2 | / | / | / | /
C[C@@H]1CN([C@H](C)CO)C(=O)c2cc(NC(=O)Nc3ccc(F)cc3)ccc2O[C@H]1CN(C)S(=O)(=O)c1ccc(F)cc1 | 4 | -37 | -1 | / | / | / | /
CN1C(=O)c2cc(NC(=O)C3CC3)ccc2OC[C@@H]2O[C@@H](CC(=O)NCCN3CCCC3)CC[C@H]21 | 28 | -18 | 1 | / | / | / | /
COc1ccc(S(=O)(=O)N(C)C[C@@H]2Oc3c(NS(=O)(=O)c4ccc(C)cc4)cccc3C(=O)N([C@@H](C)CO)C[C@@H]2C)cc1 | / | -19 | 1 | / | / | / | /
C[C@H](CO)N1C[C@H](C)[C@H](CN(C)CC2CC2)Oc2c(cccc2N(C)C)C1=O | 34 | -33 | 5 | / | / | / | /
COCC(=O)Nc1ccc2c(c1)C(=O)N(C)[C@H]1CC[C@@H](CC(=O)NC3CCCC3)O[C@H]1CO2 | 5 | 8 | 2 | / | / | / | /
CCC(=O)Nc1ccc2c(c1)C(=O)N(C)C[C@@H](OC)[C@H](C)CN(Cc1cc(-c3ccccc3)on1)[C@H](C)CO2 | 6 | -35 | / | / | / | / | /
CC(C)CC#Cc1cnc2c(c1)C(=O)N([C@@H](C)CO)C[C@H](C)[C@@H](CN(C)S(=O)(=O)c1ccccc1)O2 | ? | -45 | -12 | 102* | 72 | 13 | ?
